nsP2pro primary = inhibitors of chikungunya virus nsP2 protease; Potency, µM (highest dose often 24.9 µM), most hits filed as inhibitors; FRET peptide cleavage, nsP2pro, fluorescence 1 h; actives 1.1% (n = 31,000); note: nearly all actives have a fitted effect of over 60% in size
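Enzyme 150 nM, substrate 2.5 uM (both final); Tris-HCl 10 mM pH 8.0 + 0.01% Tween 20; cpd up to 25 uM, 7 pts; 15 min preinc., 1 h RT; fluorescence ex 525/em 598.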
nsP2 cell sec = cell-based CHIKV nsP2 protease inhibition, secondary. shares compounds with nsP2pro primary. cell-based CHIKV nsP2 protease reporter assay. Potency, µM (titrated, usually from 51.1 µM), usual class: inhibitors. actives 10% (n = 450). AID 1964100; note: nearly all actives have a fitted effect of over 70% in size
CHIKV NSP2 FL = selectivity test for CHIKV nsP2 protease inhibitors: full-length NSP2; Potency, µM (titrated, usually from 50.7 µM), actives largely listed as inhibitors; shares compounds with nsP2pro primary; Full-length CHIKV NSP2 protease enzymatic counterscreen; actives 39% (n = 410); AID 1964101; note: nearly all actives have a fitted effect of over 65% in size
Furin counter = inhibits human furin in a CHIKV nsP2 protease selectivity counterscreen; actives 6% (n = 410); Potency, µM (top dose mostly 50.6 µM), actives largely listed as inhibitors; Recombinant human furin enzymatic counterscreen, fluorogenic substrate; shares compounds with nsP2pro primary
nsP2 NS23 pep = nsP2pro inhibition on native NS2/3 peptide substrate | Potency, µM (doses to about 51 µM), actives largely listed as inhibitors | Purified CHIKV nsP2 protease, endogenous NS2/3 peptide cleavage | shares compounds with nsP2pro primary | actives 34% (n = 410); note: nearly all actives have a fitted effect of over 55% in size
Papain cs = selectivity counter-screen for CHIKV nsP2 protease inhibitors: papain; shares compounds with nsP2pro primary; AID 1964104; purified papain protease activity, enzymatic inhibition; actives 5% (n = 410); Potency, µM (top dose mostly 51 µM), most hits filed as inhibitors
Target sequence (P00784 whole entry, looked up): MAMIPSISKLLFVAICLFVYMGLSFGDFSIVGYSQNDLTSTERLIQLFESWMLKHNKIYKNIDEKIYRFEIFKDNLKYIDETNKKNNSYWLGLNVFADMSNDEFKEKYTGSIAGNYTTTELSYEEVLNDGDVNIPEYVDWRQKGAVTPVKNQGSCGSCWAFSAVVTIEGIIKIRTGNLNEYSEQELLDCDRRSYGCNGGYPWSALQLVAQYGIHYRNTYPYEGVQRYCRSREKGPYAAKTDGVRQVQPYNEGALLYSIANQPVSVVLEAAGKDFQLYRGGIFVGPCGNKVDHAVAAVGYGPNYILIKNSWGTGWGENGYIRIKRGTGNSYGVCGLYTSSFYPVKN
nsP2pro confirm = CHIKV nsP2 protease inhibition, confirmatory qHTS | shares compounds with nsP2pro primary | CHIKV nsP2 protease enzymatic activity, qHTS | Potency, µM (top dose mostly 25.5 µM), actives largely listed as inhibitors | actives 43% (n = 410) | AID 1964105; note: nearly all actives have a fitted effect of over 75% in size
HCV NS3 4A cs = selectivity counter-screen for CHIKV nsP2 protease inhibitors: HCV NS3/4A; shares compounds with nsP2pro primary; HCV NS3/4A protease biochemical counterscreen; Potency, µM (highest dose often 50.9 µM), most hits filed as inhibitors; actives 20% (n = 410); AID 1964106; note: nearly all actives have a fitted effect of over 55% in size
Each line names hits and unclear results; the compound was inactive in the other large screens (follow-up assays come after a bar, where shown); ! = a repeat was not active. Shown is part of a subset that was picked to be rich in hits. Calls come from the whole dose curve.

C/C(=N\N=C(N)N)c1cc(NC(=O)CCCCCCCCC(=O)Nc2cc(/C(C)=N/N=C(N)N)cc(/C(C)=N/N=C(N)N)c2)cc(/C(C)=N/N=C(N)N)c1	nsP2pro primary 5.56µM | nsP2 cell sec inactive | CHIKV NSP2 FL 13µM | Furin counter 11.6µM | nsP2 NS23 pep 13µM | Papain cs inactive | nsP2pro confirm 6.34µM | HCV NS3 4A cs 11.6µM
O=C1CCCC2CC(Nc3nc4ccccc4o3)CC(c3ccccc3)C12 (stereo unspecified)	none
CC(=O)Nc1ccc(NC(=O)CCC(=O)c2ccc(C)cc2)cc1	none
Cc1nnc(-c2cnn(C)c2N)n1CCCn1ccnc1	none
Cc1cnccc1-c1nc(Nc2ccc(F)c(F)c2)c2ccccc2n1	none
O=C(c1n[nH]c2ccccc12)N1CC2CC(C1)[C@H]1CCCC(=O)N1C2 (stereo partly specified)	none
COC(=O)C[C@H]1C(C)(C)[C@H](OC(C)=O)C2CC3=C4CC(=O)O[C@@H](c5ccoc5)[C@]4(C)CCC3[C@@]1(C)C2=O (stereo partly specified)	none
O=C(Nc1ccc(-n2ccnc2)c(F)c1)Nc1nnc(-c2ccncc2)s1	none
C#CC(=O)N(c1ccc(OC)cc1OC)C(C(=O)NCC(=O)OCC)c1cccs1 (stereo unspecified)	nsP2pro primary 0.624µM | nsP2 cell sec inactive | CHIKV NSP2 FL 1.3µM | Furin counter inactive | nsP2 NS23 pep 2.91µM | Papain cs inactive | nsP2pro confirm 0.798µM | HCV NS3 4A cs inactive
O=C1CN(Cc2ccc(Cl)cc2)CCN1c1ccc(Cl)nn1	none
CC1=CC(=O)c2ccccc2C1=O	nsP2pro primary inconclusive | nsP2 cell sec inactive | CHIKV NSP2 FL inactive | Furin counter inactive | nsP2 NS23 pep inconclusive | Papain cs inactive | nsP2pro confirm inactive | HCV NS3 4A cs inactive
O=c1cc(-c2cccnc2)oc2c(NCCc3ccccn3)nccc12	none
CN1CCN(CCCNC(=O)C2(CCO)CCN(Cc3ccccc3)C2)CC1 (stereo unspecified)	none
N#Cc1cccc(CN[C@H]2[C@H](O)[C@H](O)C[C@@H]2c2cccnc2)c1	none
Oc1ccc([C@H]2CNCc3c2ccc(O)c3O)cc1O	nsP2pro primary 3.5µM | nsP2 cell sec inactive | CHIKV NSP2 FL inconclusive | Furin counter inactive | nsP2 NS23 pep 23µM | Papain cs inactive | nsP2pro confirm 5µM | HCV NS3 4A cs 0.58µM
O=C(O)c1cc(N=Nc2ccc(O)c(C(=O)O)c2)ccc1O	none
Cc1ncc(CO)c(C=O)c1O	none
O=C(Nc1cccs1)NC1CCN(c2ccc(C(F)(F)F)cn2)C1 (stereo unspecified)	nsP2pro primary inconclusive | nsP2 cell sec inconclusive | CHIKV NSP2 FL inconclusive | Furin counter inactive | nsP2 NS23 pep inconclusive | Papain cs inactive | nsP2pro confirm inconclusive | HCV NS3 4A cs inactive
CCOc1cccc(C(=O)Nc2ccc(S(=O)(=O)N(Cc3ccccc3)c3ccccc3)cc2)c1	none
CN1CC(=O)N(C2CCCNCC2)Cc2c1ncnc2N1CCCC1CO (stereo unspecified)	none
CNC12CC3C[C@@](C)(C1)C[C@](C)(C3)C2	none
COc1ccc(C(=O)N2CCC(C(=O)Nc3ccc(Cl)cc3)CC2)cc1	none
Cc1ccc(OCCn2c(CCNC(=O)c3ccccc3Br)nc3ccccc32)cc1	none
O=C(O)c1cc(-c2ccc(/C=C3\SC(=S)N(Cc4ccccc4)C3=O)o2)ccc1Cl	nsP2pro primary inconclusive | nsP2 cell sec inactive | CHIKV NSP2 FL inactive | Furin counter inactive | nsP2 NS23 pep inactive | Papain cs inconclusive | nsP2pro confirm inactive | HCV NS3 4A cs inactive
COc1ccc(C2Nc3ccccc3C(=O)N2Cc2ccccc2)cc1COc1c(C)cc(NC(C)=O)cc1C (stereo unspecified)	none
O=C(NC1CCCCC1)N1Cc2[nH]cnc2C[C@H]1c1nc(-c2ccc(Cl)cc2)no1	nsP2pro primary 4.47µM | nsP2 cell sec inactive | CHIKV NSP2 FL 33.5µM | Furin counter inactive | nsP2 NS23 pep inconclusive | Papain cs inactive | nsP2pro confirm 10.3µM | HCV NS3 4A cs inactive
CC(=O)O[C@@]1(C)C[C@@H](O)[C@]2(O)C=CO[C@@H](O[C@@H]3O[C@H](CO)[C@@H](O)[C@H](O)[C@H]3O)[C@@H]21	none
COc1cccc(C(=O)N2CCN(c3ccnc4ccnn34)CC2)c1	none
Cc1cc2c(c(=O)o1)C=C1CC[C@H]([C@H](C)Cn3cnc(=N)c4[nH]cnc43)C[C@@H]1O2	none
CN(CCCNC(=O)C1(CCO)CC12CCOCC2)C1CCCCC1 (stereo unspecified)	none
Oc1ccc(CNc2ccccc2F)c2cccnc12	nsP2pro primary 3.1µM | nsP2 cell sec inactive | CHIKV NSP2 FL 15µM | Furin counter inactive | nsP2 NS23 pep 11µM | Papain cs inactive | nsP2pro confirm 1.9µM | HCV NS3 4A cs inactive
CN(C)c1cccc(-c2nccc(N3CCC(C(N)=O)CC3)n2)c1	none
C=C1[C@H]2[C@H](O[C@@H]3O[C@H](COC(=O)/C=C/c4cc(OC)c(O)c(OC)c4)[C@@H](O)[C@H](O)[C@H]3O)OC=C(C(=O)O)[C@H]2C[C@@H]1O	none
O=C(Nc1ccc(S(=O)(=O)Nc2nccs2)cc1)C1CCC2(CCC2)CC1	none
C=C(C(=O)O)[C@@H]1CC[C@@]2(C)CC[C@@H](O)C(=C)C2C1 (stereo partly specified)	none
O=C1OCCN1C1CCN(Cc2ccc(F)cc2)CC1	none
CC(=O)N1CCC(C(=O)N(CCCN2CCC(Cc3ccc(C(N)=O)cc3)CC2)c2ccc(C)c(Cl)c2)CC1	none
O=C(c1cc(-c2ccco2)[nH]n1)N1CCC(n2cnc3ccccc32)C1 (stereo unspecified)	nsP2pro primary 0.71µM | nsP2 cell sec inconclusive | CHIKV NSP2 FL 7.3µM | Furin counter inactive | nsP2 NS23 pep inconclusive | Papain cs inactive | nsP2pro confirm inconclusive | HCV NS3 4A cs 3.3µM
C[C@H](NCCc1ccc(O)cc1)[C@H](O)c1ccc(O)cc1	none
NCc1ccc(Oc2ccccc2)cc1	none

High-throughput results (PubChem BioAssay)
